TGFb inhibitor = qHTS for Inhibitors of TGF-b | hit rate 1.2% among 410,000 | Potency, µM (highest dose often 46.1 µM), without a hit: at the top dose activity, negative = inhibition, hits mostly inhibitors | AID 588855, 2011 | HepG2 CAGA-GFP TGF-b/SMAD3 reporter, GFP fluorescence, 18 h; TGF-beta stimulated, 500 pg/mL final; further: potency means the concentration at half of the fitted maximal effect; on the % scale 0 is the no-effect control and ±100 the full control effect; nearly all actives have a fitted effect of over 65% in size
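Smad-responsive CAGA-GFP expression was quantified in HEPG2 cells exposed to compounds and 500 pg/mL final TGF-beta for 18 h at 37 degrees C; unstimulated wells defined full inhibition.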
ASM inhibitor = Inhibitors of Secretory Acid Sphingomyelinase (S-ASM): qHTS. Sphingomyelin phosphodiesterase (Homo sapiens), P17405. placental ASM, HMU-PC fluorogenic substrate, 60 min. Potency, µM (series often up to 57.5 µM), inactives show at the top dose activity change, negative = inhibition, usual class: inhibitors. hit rate 0.006% among 340,000; further: potency means the concentration at half of the fitted maximal effect
Target sequence (P17405 47-631 limits assumed): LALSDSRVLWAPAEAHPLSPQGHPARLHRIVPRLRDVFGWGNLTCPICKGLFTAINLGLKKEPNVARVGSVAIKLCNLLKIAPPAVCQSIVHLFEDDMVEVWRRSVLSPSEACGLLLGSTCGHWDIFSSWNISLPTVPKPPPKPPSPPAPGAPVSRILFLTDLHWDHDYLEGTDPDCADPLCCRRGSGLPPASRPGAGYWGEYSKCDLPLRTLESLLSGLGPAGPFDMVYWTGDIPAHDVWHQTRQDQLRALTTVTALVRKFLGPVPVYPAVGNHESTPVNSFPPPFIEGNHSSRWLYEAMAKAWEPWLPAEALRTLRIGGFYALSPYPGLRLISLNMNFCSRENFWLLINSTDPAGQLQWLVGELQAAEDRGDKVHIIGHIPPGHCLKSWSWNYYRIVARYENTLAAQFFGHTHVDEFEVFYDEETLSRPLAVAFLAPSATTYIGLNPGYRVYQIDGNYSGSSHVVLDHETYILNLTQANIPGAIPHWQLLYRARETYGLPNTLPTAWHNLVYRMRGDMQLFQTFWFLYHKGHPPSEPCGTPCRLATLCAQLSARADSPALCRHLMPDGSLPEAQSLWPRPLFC
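qHTS format. ASM enzyme prepared from human placenta hydrolyses the fluorogenic substrate HMU-PC0 (9 uM final) over 60 min at 37 °C after a 10 min compound preincubation.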
IL1B secr inh = qHTS for Inhibitors of Inflammasome Signaling: IL-1-beta AlphaLISA Primary Screen; THP-1 LPS/ATP IL-1B secretion, AlphaLISA, 16 h; hits give low values; activity change, % at 57.5 µM; hit rate 4.7% among 360,000; in the data active means activity change below about -50%; inconclusive means mostly about -30% to -49%; further: on the % scale 0 is the no-effect control and ±100 the full control effect
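Secreted IL-1B measured by AlphaLISA bead assay after 16 h compound exposure of THP-1 cells; compounds (final up to 57.5 uM) added 1 h before LPS (250 ng/mL) and ATP (1.25 mM) stimulation; lower signal means less secretion.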
DT40 TDP1 no CPT = qHTS for Inhibitors of human tyrosyl-DNA phosphodiesterase 1 (TDP1): qHTS in cells in absence of CPT; DT40 Tdp1-/- hTDP1 cells, no CPT, ATP luminescence, 48 h; Potency, µM (series often up to 46.2 µM), without a hit: at the top dose activity change, negative = growth inhibition, most hits filed as inhibitors; hit rate 15% among 420,000; further: potency means the concentration at half of the fitted maximal effect; on the % scale 0 is the no-effect control and ±100 the full control effect; nearly all actives have a fitted effect of over 55% in size
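Seeded 400 DT40-hTDP1 cells/well (vehicle DMSO, no 20 nM CPT); pinned compounds; ≥48 hr at 37 °C; CellTiter-Glo luminescence as viability measure.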
HepG2 viability = qHTS for Inhibitors of TGF-b: Cytotox Counterscreen | Potency, µM (series often up to 46.1 µM), for the others: at the top dose activity change, negative = cytotoxicity, most hits filed as cytotoxic | AID 588856, 2011 | HepG2 CAGA-GFP viability, ATP luminescence, 18 h | hit rate 0.76% among 410,000; further: potency means the concentration at half of the fitted maximal effect
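CellTiter-Glo luminescence gave cytotoxicity after 18 hours at 37 degrees C. The cells were HepG2 CAGA-GFP in 1% FBS DMEM, stimulated with 500 pg/mL TGF-beta after compound addition. %Activity was normalised to no-cell wells (complete cell-killing) and DMSO (no toxicity), and curves were fitted and classified.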
DT40 TDP1 CPT = qHTS for Inhibitors of human tyrosyl-DNA phosphodiesterase 1 (TDP1): qHTS in cells in presence of CPT; Potency, µM (top dose mostly 46.2 µM), for inactives: top-dose activity change, negative = growth inhibition, most hits filed as inhibitors; hit rate 12% among 420,000; chicken DT40 Tdp1-/-;hTDP1 cells + 20 nM CPT, ATP luminescence, 48 h; AID 686979, 2013; further: potency means the concentration at half of the fitted maximal effect; on the % scale 0 is the no-effect control and ±100 the full control effect; nearly all actives have a fitted effect of over 55% in size
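Chicken DT40 Tdp1-/- cells complemented with human TDP1, 400 cells/well, exposed to compounds plus 20 nM camptothecin for at least 48 h at 37 C; viability read as ATP content by CellTiter-Glo luminescence.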
* marks the source's active call; other numbers are inactive results. Hits are enriched below; roughly 19% of the tested compounds scored in any of these assays. Unless noted, the call rests on the fitted dose curve; in most records, active means well fitted curve in the direction sought with a large enough effect; inconclusive means small, poorly fitted or top-dose-only effect, or another doubt; inactive means no such curve, though single readings can be large; an effect the other way counts as inactive or inconclusive.

Results for Cc1ccc(S(=O)(=O)N2CCN(c3nc(-c4ccc(CN5CCNCC5)s4)nc4ccccc34)CC2)cc1 ?
TGFb inhibitor: inconclusive; DT40 TDP1 no CPT: 22.4µM*; HepG2 viability: -98.1%; DT40 TDP1 CPT: inconclusive

What do the screens show for `COc1ccc(-c2nc(N3CCOCC3)nc3n[nH]c(N)c23)cc1`?
TGFb inhibitor: 11.2µM*; ASM inhibitor: -0.9%; IL1B secr inh: -70.3*; DT40 TDP1 no CPT: 18.4µM*; HepG2 viability: -49.1%; DT40 TDP1 CPT: 18.4µM*

What do the screens show for `OC[C@@H]1CN(Cc2ccc(Cl)cc2)C[C@H](n2cnc3c(NC4CCC4)ncnc32)O1`?
TGFb inhibitor: 5.1%; IL1B secr inh: -84.5*; DT40 TDP1 no CPT: inconclusive; HepG2 viability: -9.5%; DT40 TDP1 CPT: inconclusive

What do the screens show for `CCCCNC(=O)C1(C)CCCCN1Cc1ccccc1-c1ccccc1` (configuration not stated)?
TGFb inhibitor: inconclusive; IL1B secr inh: -13.9; DT40 TDP1 no CPT: inconclusive; HepG2 viability: 20µM*; DT40 TDP1 CPT: inconclusive

How did COc1ccc(C(=O)C(C)OC(=O)c2cccc(S(=O)(=O)Nc3cc(Cl)c(OC)cc3OC)c2)cc1 (configuration not stated) do in these assays?
TGFb inhibitor: -15.3%; ASM inhibitor: -1.2%; IL1B secr inh: -5.8; DT40 TDP1 no CPT: 20.6µM*; HepG2 viability: -5.3%; DT40 TDP1 CPT: 23.1µM*

Results for O=C(Oc1ccc(OC(=O)c2ccco2)c(S(=O)(=O)c2ccc(Cl)cc2)c1)c1ccco1 ?
TGFb inhibitor: -27.8%; ASM inhibitor: -8.1%; IL1B secr inh: -8.3; DT40 TDP1 no CPT: 16.4µM*; HepG2 viability: -2.9%; DT40 TDP1 CPT: -22.1%

Results for c1ccc(N2CCN(Cc3cccn3-c3nnc(N4CCN(C5CCCCC5)CC4)s3)CC2)cc1 ?
TGFb inhibitor: 0.2%; DT40 TDP1 no CPT: -5.0%; HepG2 viability: 16.2%; DT40 TDP1 CPT: -5.7%

What do the screens show for `Cc1oc(C)c2c(=O)cc(-c3ccc4c(c3)OCO4)cc(OC(=O)c3cccc(Br)c3)c12`?
TGFb inhibitor: 40.8%; DT40 TDP1 no CPT: inconclusive; HepG2 viability: -19.4%; DT40 TDP1 CPT: inconclusive

How did CCCCOc1ccc(CSc2nnc(C)n2N)cc1[N+](=O)[O-] do in these assays?
TGFb inhibitor: 8.6%; ASM inhibitor: 0.5%; IL1B secr inh: 2.1; DT40 TDP1 no CPT: -3.2%; HepG2 viability: -38.1%; DT40 TDP1 CPT: -8.0%

How did CCOC(=O)C(C)(C)N(Cc1cccc(C)c1)S(=O)(=O)c1cccc([N+](=O)[O-])c1 do in these assays?
TGFb inhibitor: inconclusive; ASM inhibitor: -3.7%; IL1B secr inh: 1.3; DT40 TDP1 no CPT: inconclusive; HepG2 viability: -33.5%; DT40 TDP1 CPT: inconclusive

Results for COc1ccc(-c2cc(C(=O)Nc3c(C(=O)c4ccc(C)cc4)oc4ccccc34)no2)cc1 ?
TGFb inhibitor: 28.1%; DT40 TDP1 no CPT: 5.8%; HepG2 viability: 9.2%; DT40 TDP1 CPT: -4.2%

Results for N#Cc1ccc(C(=O)NC(=S)N2CCN(C=O)CC2)cc1 ?
TGFb inhibitor: 21.2%; ASM inhibitor: 2.6%; IL1B secr inh: 8.6; DT40 TDP1 no CPT: -5.3%; HepG2 viability: -2.3%; DT40 TDP1 CPT: -2.8%

Results for CCc1cc2c(=O)n(Cc3ccco3)c(SCC(=O)NC3CCS(=O)(=O)C3)nc2s1 (configuration not stated) ?
TGFb inhibitor: -2.2%; ASM inhibitor: -1.1%; IL1B secr inh: -7.9; DT40 TDP1 no CPT: -27.1%; HepG2 viability: -3.7%; DT40 TDP1 CPT: inconclusive

Results for Cc1cccc(C)c1N(CC(=O)N1CCOCC1)S(C)(=O)=O ?
TGFb inhibitor: -21.2%; ASM inhibitor: 1.6%; IL1B secr inh: 9.2; DT40 TDP1 no CPT: 7.3%; HepG2 viability: 8.0%; DT40 TDP1 CPT: -3.5%

Results for CCCCN1CCCc2cc(CN(CCCN3CCOCC3)C(=O)Nc3ccc(CC)cc3)ccc21 ?
TGFb inhibitor: 18.5%; DT40 TDP1 no CPT: 20.6µM*; HepG2 viability: 3.4%; DT40 TDP1 CPT: inconclusive

How did COc1ccc(S(=O)(=O)NC(=O)C2(C)CCN2C(=O)Cc2cc(C)cc(C)c2)cc1 (configuration not stated) do in these assays?
TGFb inhibitor: 7.2%; IL1B secr inh: 4.7; DT40 TDP1 no CPT: -3.1%; HepG2 viability: 9.4%; DT40 TDP1 CPT: 20.0%

Results for CN(C)CCCN(C(=O)c1cc2ccccc2oc1=O)c1nc2c(F)cccc2s1 ?
TGFb inhibitor: -0.6%; ASM inhibitor: -1.7%; IL1B secr inh: -20.8; DT40 TDP1 no CPT: -25.8%; HepG2 viability: -7.2%; DT40 TDP1 CPT: -8.6%

Results for CN(C)c1ccc(-c2csc(C(C)(O)c3cccc(F)c3)n2)cc1 (configuration not stated) ?
TGFb inhibitor: inconclusive; IL1B secr inh: -17.2; DT40 TDP1 no CPT: 20.6µM*; HepG2 viability: -17.1%; DT40 TDP1 CPT: 13µM*

What do the screens show for `CC(=O)c1ccc(NC(=O)CCNS(=O)(=O)c2ccccc2F)cc1`?
TGFb inhibitor: 1.2%; ASM inhibitor: -1.0%; IL1B secr inh: 7.4; DT40 TDP1 no CPT: -25.5%; HepG2 viability: -1.7%; DT40 TDP1 CPT: -3.7%

Results for COc1cc(CCC(=O)Nc2c(C(=O)N3CCN(c4ccccc4)CC3)oc3ccccc23)on1 ?
TGFb inhibitor: 0.5%; ASM inhibitor: -2.6%; IL1B secr inh: -61.4*; DT40 TDP1 no CPT: 16.4µM*; HepG2 viability: -17.7%; DT40 TDP1 CPT: inconclusive

What do the screens show for `Cc1sc2ncnc(N3CCC(C(=O)Nc4ccc(Cl)cc4Cl)CC3)c2c1C`?
TGFb inhibitor: inconclusive; IL1B secr inh: 14.0; DT40 TDP1 no CPT: 18.4µM*; HepG2 viability: -33.9%; DT40 TDP1 CPT: inconclusive

What do the screens show for `C#CCN(C[C@H]1[C@H](OC(=O)NCc2ccccc2)[C@H](OC(=O)NCc2ccccc2)C[C@H]2C(=O)N(c3ccccc3)C(=O)[C@@H]12)S(=O)(=O)c1ccc(C)cc1`?
TGFb inhibitor: -5.6%; IL1B secr inh: -21.0; DT40 TDP1 no CPT: -14.6%; HepG2 viability: -1.9%; DT40 TDP1 CPT: -23.2%

Results for COc1ccc(C2Oc3cc(OC)cc(OC)c3CC2O)cc1 (configuration not stated) ?
DT40 TDP1 no CPT: 16.4µM*; DT40 TDP1 CPT: inconclusive

Assay outcomes deposited in PubChem BioAssay by National Center for Advancing Translational Sciences (NCATS).
